Gal4-VP16 FLuc: Gal4-VP16 reporter inhibition counter-screen | Drosophila S2 Gal4-VP16 UAS-luciferase, luminescence, 20 h | Potency, µM (titrated, usually from 53.6 µM), inactives show top-dose activity, negative = inhibition, usual class: inhibitors | 310,000 compounds, 3.5% hits | AID 2546;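 also: Gal4-VP16 expression switched on by copper sulfate through the metallothionein promoter; % is scaled to controls: 0 for no effect and ±100 for the full control effect; nearly all actives have a fitted effect of over 50% in size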
Epigenetic derep: regulators of epigenetic silencing causing reporter derepression in mouse cells | murine LDR cells, GFP reporter derepression, 30 h | Potency, µM (doses to about 53.9 µM), without a hit: at the highest dose GFP activation, hits mostly activators | 280,000 compounds, 0.2% hits; also: % of control where 0% means no effect; nearly all actives have a fitted effect of over 60% in size
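Reporter derepression read as number of fluorescent GFP-positive objects, 20-120 um in size, counted by laser-scanning cytometer. Mouse LDR line with an epigenetically silenced CMV-GFP locus; compound incubation 30 h, 37 C.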
RORg inh: ROR gamma (mouse) transcription inhibition; 310,000 compounds, 5.4% hits; P51450; AID 2551; Potency, µM (top dose mostly 53.6 µM), for the others: top-dose activity change, negative = inhibition, usual class: inhibitors; Drosophila S2 Gal4-RORgamma UAS-luciferase reporter, 20 h; also: % is scaled to controls: 0 for no effect and ±100 for the full control effect; nearly all actives have a fitted effect of over 60% in size
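Stably transfected Drosophila Schneider cells are the test system, with ROR gamma fused to Gal4 and luciferase under UAS control; luminescence is read after 20 hr of 700 uM copper sulfate induction at ambient temperature.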
ClpP mod: qHTS Assay for Activators of ClpP; ATP-dependent Clp protease proteolytic subunit (Bacillus subtilis (strain 168)), P80244; purified B. subtilis ClpP, FRET peptide cleavage, 20 min; 340,000 compounds, 1.9% hits; Potency, µM (doses to about 57.5 µM), for the others: top-dose activity change, negative = active; active = well fitted falling curve with a large enough effect; inconclusive = small, poorly fitted or top-dose-only effect; inactive = no such curve, though single readings can be large or run the other way; also: the source files actives as falling curves though it sought activators and does not explain the sign; nearly all actives have a fitted effect of over 65% in size
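FRET quenching reversal measured ClpP activation: 10 microg/mL B. subtilis ClpP at pH 8 with the FRET-FV decapeptide, read at 430 nm after 320 nm excitation. The 20-min minus 0-min signal was scaled between DMSO/no-enzyme wells and ADEP (5.8 microM final).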
Sfp inh: Sfp phosphopantetheinyl transferase inhibition | AID 1490 | 310,000 compounds, 3.5% hits | Biochemical Sfp PPTase activity, qHTS | Potency, µM, inactives show largest response in the series, negative = inhibition, actives largely listed as inhibitors | Q9F4F7;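 also: the enzyme is Sfp with the accession as filed and its product quenches rhodamine fluorescence; 0% = enzyme reaction without inhibitor and -100% = no enzyme wells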
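With Hepes-Na pH 7.6 buffer containing 10 mM MgCl2, Sfp (15 nM) modified BHQ-2-YbbR (12.5 uM) using rhodamine-CoA (5 uM). Two reads 30 minutes apart at 525/598 nm yielded each well's rate.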
PINK1 expr mod: modulators of PINK1 expression. PINK1 immunofluorescence, high-content cytometry, 24 h. Potency, µM (titrated, usually from 76.6 µM), without a hit: at the highest dose activation (PINK1 increase), hits mostly activators. 410,000 compounds, 0.2% hits; active = well fitted activation curve with a large enough effect; inconclusive = small, poorly fitted or top-dose-only effect; cell line not stated here; also: % of control where 0% means no effect; nearly all actives have a fitted effect of over 65% in size
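Decision-based qHTS: stable cells, 24 h exposure to five compound concentrations, CCCP as control. Fixed cells stained for PINK1 plus nuclear, mitochondrial and cell markers, cytometer read.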
An asterisk follows results filed as active; u = inconclusive; x = no result given; ! = repeats disagree; [ ] = dose if it differs, or a comment. The list is not random: actives were taken first. Their share in the collection is about 8.1%. Unless noted, calls follow the shape of the dose curve; as a rule, active = well fitted curve in the direction sought with a large enough effect; inconclusive = small, poorly fitted or top-dose-only effect, or another doubt; inactive = no such curve, though single readings can be large; an effect the other way counts as inactive or inconclusive. Potency is read from the fitted curve at half-maximal effect.

SMILES	Gal4-VP16 FLuc	Epigenetic derep	RORg inh	ClpP mod	Sfp inh	PINK1 expr mod
COc1ccc(C2=NCC(=S)Nc3ccc(Cl)cc32)cc1OC	x	x	x	x	x	16%
CC(=O)NCC(N)C(=O)c1ccc(C)cc1 (stereo unspecified)	x	x	x	-1%	x	0%
OC[P+](CO)(CO)CO	1%	x	-11%	x	x	x
CC1=C(C(=O)O)N2C(=O)C(NC(=O)Cc3ccccc3)C2SC1 (stereo unspecified)	-10%	-2%	-17%	x	10µM*	0%
O=C(C1CCN(Cc2ccccc2)CC1)N1CCCC1	-11%	1%	-6%	-1%	79µM*	2%
CC(=O)C1=NOC(CNc2ncc(C(F)(F)F)cc2Cl)C1 (stereo unspecified)	-2%	1%	u	x	17%	1%
CC(=O)Oc1ccc2c3c1OC1[C@@H](OC(C)=O)C=C[C@H]4[C@H](C2)N(C)CC[C@]314 (stereo partly specified)	1%	x	10%	x	25%	x
CNC(=S)S	-6%	x	-5%	x	-19%	x
C[C@@H]1C[C@H]2OC(=O)C3(CO3)[C@H]2[C@H](O)[C@]2(C)C(=O)C3OC3[C@@H]12 (stereo partly specified)	u	-2%	10µM*	x	7%	x
COc1cc(OC)c(OC)cc1/C=C1\C(=O)NC(=O)N(Cc2ccccc2)C1=O	-2%[10 µM]	0%	-6%	x	-14%	3%
O=C(c1cc2c(s1)-c1ccccc1OC2)N1CCC2(CC1)OCCO2	u	0%	3%	28µM*	0%	17%[38.3 µM]
O=C1NC(=O)N(Cc2ccccc2)C(=O)/C1=C/C=C/c1ccco1	13µM*	u	u	0%	u	0%
C=C1C(O)C2OC3(CCC(/C=C/C(C)C4CC(C)=CC5(OC(CC(C)(O)C(=O)O)CCC5O)O4)O3)CCC2OC1C(O)CC(C)C1OC2(CCCCO2)CCC1C (stereo unspecified)	0.011µM*	u	0.004µM*	x	11%	x
CCCSP(=S)(OCC)Oc1ccc(Cl)cc1Cl (stereo unspecified)	1%	x	8%	x	u	x
COc1ccc(C=C2C(=O)N(C)C(=O)N(C)C2=O)cc1COc1ccc(NC(C)=O)cc1	4%	2%	21%	x	40µM*	0%
COc1ccc(-c2n[nH]c(=S)n2-c2ccc3c(c2)OCCO3)cc1OC	4%	2%	-31%	u	u	-3%
CCCc1cc2c(n1CCO)C(C)C1CN(C(=O)c3ccccc3)C(C)(C(=O)OC)C21 (stereo unspecified)	-13%	0%	0%	x	37%	x
O=C(CC[N+](=O)[O-])OCC1OC(O)C(OC(=O)CC[N+](=O)[O-])[C@@H](OC(=O)CC[N+](=O)[O-])C1OC(=O)CC[N+](=O)[O-] (stereo partly specified)	-16%	1%	4%	x	-6%	1%
CCCCCn1c(N)c(C(=O)NCc2cccs2)c2nc3ccccc3nc21	-18%	7%	27%	28µM*	-5%	5%[38.3 µM]
c1ccc2c(c1)CCCC2	-7%	x	2%	x	x	x
CCOc1cccc(N2C(=O)/C(=C/c3ccco3)C(=O)NC2=S)c1	-1%	x	0%	-1%	35µM*	1%
COCCN(C(=O)CCl)c1c(C)cccc1C	11%	x	10%	x	20%	x
CCOc1cc(C=O)ccc1O	2%	x	7%	-1%	x	1%
CN1Cc2ccccc2[C@@H]2c3cccc4[nH]cc(c34)C[C@H]21	-10%	u	u	x	79µM*!	x
Cc1cc(C)cc(N2C(=O)NC(=O)/C(=C\c3cccn3-c3ccccc3)C2=O)c1	u	u	-14%[10 µM]	-21%	-4%	-1%
SMILES	Gal4-VP16 FLuc	Epigenetic derep	RORg inh	ClpP mod	Sfp inh	PINK1 expr mod
O=C1NC(=S)N(c2ccccc2)C(=O)/C1=C/c1ccco1	-2%	x	-1%	x	22µM*	-1%
CN1CCCCC1c1cccnc1 (stereo unspecified)	x	1%	x	x	-19%	x
COc1cc2[nH]c(=O)n(-c3ccccc3)c(=O)c2cc1OC	5%	1%	-11%	25µM*	22%	1%
CCn1c(P(C)(=O)O)nc2ccccc21	-1%	0%	-1%	1%	-13%	-2%
CC(C)(O)C1O[C@H]2CC[C@@]3(C)[C@@](O)(CC[C@H]4Cc5c([nH]c6ccccc56)[C@@]43C)C2=CC1=O (stereo partly specified)	x	1%	x	x	-2%	x
Cc1ccc(NC(=O)CN2C(=O)CN=C(c3ccccc3)c3cc(Cl)ccc32)cc1	-5%	-1%	-14%	-3%	-1%	u
O=[N+]([O-])c1ccc(-c2ccc(C=Nc3cccc4ccccc34)o2)cc1	-6%	4%	3%	18µM*	9%	1%[38.3 µM]
O=C1NC(=S)NC(=O)C1=Cc1ccc2c(c1)CCN2CCCCl	4%	-2%	11%	-3%	16µM*	1%
CC1=C(C(=O)O)N2C(=O)C(NC(=O)c3nn(C)cc3[N+](=O)[O-])C2SC1 (stereo unspecified)	-3%[10 µM]	1%	-8%	x	4µM*	3%
CC[C@H](Oc1ccc(Cl)cc1)C(=O)OC1C[C@H]2CC[C@@H](C1)N2C (stereo partly specified)	14%	-1%	-10%	x	-1%	x
CC/C(=N\Nc1ccccc1)c1c(O)n(C)c(=O)n(C)c1=O	-8%	3%	u	-5%	u	-1%
CSC(=Nc1ccccc1)c1c(O)n(C)c(=O)n(C)c1=O	-11%	-4%	u	0%	56µM*	2%[38.3 µM]
C[C@@H]1OC=C2[C@@H](O)[C@H]3O[C@H]3C(=O)[C@@]23[C@H]1[C@H]1C2=C([C@@H](O)[C@H]4O[C@@H]4C2=O)[C@@H]3O[C@@H]1C	28%[10 µM]	u	-44%[10 µM]	x	23%	x
COc1ccccc1N1C(=O)NC(=O)/C(=C/c2ccc([N+](=O)[O-])s2)C1=O	-4%	3%	8%	1%	22µM*	1%
CCCNC(=O)c1c(N)n(CC2CCCO2)c2nc3ccccc3nc12 (stereo unspecified)	6.3µM*	-1%	u	18µM*	u	-1%
Oc1ccc2c3c1O[C@H]1c4c(c5ccccc5n4Cc4ccccc4)C[C@@]4(O)C(C2)N(CC2CC2)CC[C@]314	x	1%	x	x	-17%	x
O=C(Nc1ccc(Cl)cc1C(=O)c1ccccc1Cl)c1ccco1	-4%	-1%	0%	0%	19%	u
COc1ccc(N2C(=O)/C(=C/c3cccs3)C(=O)NC2=S)cc1	3%	u	2%	x	8.9µM*	-1%
O=C(O)C(Cl)(Cl)Br	-7%	x	4%	x	x	x
